# AMA1-RON2 inh: inhibitors of Plasmodium falciparum AMA1-RON2 interaction; AlphaScreen AMA1-biotinylated RON2 peptide binding; hit rate 0.2% among 360,000; Potency, µM (highest dose often 58.2 µM), hits mostly inhibitors; further: nearly all actives have a fitted effect of over 45% in size
#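 AMA1 (3D7) with his tag at 25 nM final met compounds first, then biotinylated RON2 peptide at 25 nM; detection used donor plus acceptor beads, 10 µg/mL apiece, read by AlphaScreen after 30 min at room temperature.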
# AmpC inh no detg: AmpC beta-lactamase inhibition without detergent. P00811. AmpC nitrocefin hydrolysis, absorbance 480 nm, 0.0001% Triton. Potency, µM (highest dose often 57.1 µM), actives largely listed as inhibitors. hit rate 0.52% among 330,000. AID 485341; further: nearly all actives have a fitted effect of over 20% in size
# Target sequence (P00811 whole entry, looked up): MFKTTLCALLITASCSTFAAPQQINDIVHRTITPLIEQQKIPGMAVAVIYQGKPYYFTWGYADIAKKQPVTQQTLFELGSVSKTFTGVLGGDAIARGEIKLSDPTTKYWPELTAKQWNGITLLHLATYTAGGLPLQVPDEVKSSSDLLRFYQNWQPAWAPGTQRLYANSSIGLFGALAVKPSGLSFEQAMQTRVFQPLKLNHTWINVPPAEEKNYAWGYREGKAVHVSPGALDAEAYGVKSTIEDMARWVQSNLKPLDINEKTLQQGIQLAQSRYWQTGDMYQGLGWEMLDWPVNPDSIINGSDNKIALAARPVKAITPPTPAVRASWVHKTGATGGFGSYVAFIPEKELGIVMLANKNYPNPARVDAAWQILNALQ
#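 AmpC (5.3 nM in the dispensed reagent) in 20 mM phosphate pH 7.0 with 0.01% (detergent screen) or 0.0001% Triton X-100 was preincubated with compounds for 15 min at room temperature. Nitrocefin was then added from an 800 uM solution, and hydrolysis was followed at 480 nm.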
# AmpC detergent: AmpC beta-lactamase inhibition with detergent present. AmpC hydrolysis of nitrocefin, absorbance 480 nm, 0.01% Triton. AID 485294. hit rate 0.041% among 370,000. P00811. Potency, µM (titrated, usually from 114 µM), hits mostly inhibitors; further: nearly all actives have a fitted effect of over 25% in size
#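 20 mM phosphate pH 7.0 + 0.01% (detergent screen) or 0.0001% Triton X-100; 5.3 nM AmpC reagent; cpd preinc 15 min RT; nitrocefin (800 uM stock) to start; A480 q20 s × 4 min; Activity was normalised to no-enzyme and no-compound control wells.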
# SARS PLpro yeast: inhibitors of SARS-CoV papain-like protease in yeast; S. cerevisiae expressing SARS-CoV PLpro, growth rescue; Potency, µM (top dose mostly 32.9 µM), hits mostly activators; hit rate 0.19% among 330,000; AID 485353; calls by dose curve; further: nearly all actives have a fitted effect of over 55% in size
# Shiga inhibitor: blocks Shiga toxin action in Vero cells; Vero cells, Shiga toxin protein synthesis inhibition reporter; inhibition, % at 38.7 µM; hit rate 9.2% among 290,000; AID 2315; in the data active means inhibition mostly above about 28%, no sharp cut-off; inactive means mostly below about 43%
# CHX counter: affects cycloheximide protein synthesis inhibition readout, counter-screen | cell reporter, cycloheximide protein synthesis inhibition counterscreen | max response, % | hit rate 12% among 300,000 | AID 2314; in the data active means max response mostly above about 13%, no sharp cut-off; inactive means mostly below about 14%; further: read at 38.3 µM for the half of the compounds with a filed dose
# A number is an active result; i = inactive; ? = inconclusive; nt = no result given; [ ] = remark or other dose. Only a selection was taken, and hits are over-represented in it overall. Unless noted, the call rests on the fitted dose curve; in most records, active means well fitted curve in the direction sought with a large enough effect; inconclusive means small, poorly fitted or top-dose-only effect, or another doubt; inactive means no such curve, though single readings can be large; an effect the other way counts as inactive or inconclusive.
SMILES,AMA1-RON2 inh,AmpC inh no detg,AmpC detergent,SARS PLpro yeast,Shiga inhibitor,CHX counter
O=C(Nc1cnn(Cc2ccc(F)cc2)c1)c1noc2c1CCCC2,i,i,i,i,152,45
N=c1oc2c3c4c(cc2cc1C(=O)Nc1ccccc1)CCCN4CCC3,i,i,i,i,i,23
c1ccc(-c2csc(Nc3cccnc3)n2)nc1,i,i,i,i,44,35
CCCCC(=O)Nc1cccc(NC(=O)c2ccc(Br)o2)c1,i,i,i,i,i,i
Cc1ccc(/C(C#N)=C\c2cn(C)c3ccccc23)cc1,nt,i,i,i,25,19
CC(C)=CC1C(C(=O)Nc2ccc(S(=O)(=O)N3CCOCC3)cc2)C1(C)C (stereo not given),i,i,i,i,nt,nt
COC(=O)c1c(NC(=O)C(C)(C)C)sc2c1CCN(Cc1ccccc1)C2,i,i,?,i,i,i
CC1CC(C)CN(C(=O)c2cccc(NC(=O)CC3SC(N4CCCCC4)=NC3=O)c2)C1 (stereo not given),i,i,nt,i,nt,nt
NNC(=S)Nc1ccc(OC(F)(F)F)cc1,i,i,i,i,i,i
O=C(c1cc2cc(F)ccc2[nH]1)N(Cc1cccnc1)CC1CCCN(C2CCCCC2)C1 (stereo not given),i,i,i,i,i,i
COc1ccc(NC(=O)C(NC(=O)c2ccc(=O)[nH]c2)c2ccccc2)cc1 (stereo not given),i,i,?,i,i,i
Cn1cccc1/C=N/N1CCN(Cc2ccccc2Cl)CC1,?,i,i,i,i,i
COc1cc(C(=O)Nc2ccc(S(=O)(=O)N(C)c3ccccc3)cc2)cc(OC)c1OC,i,i,i,i,i,i
O=C(Nc1ccccn1)c1csc2c1CCCC2,i,i,i,i,84,49
CCN(CC)CCn1c2ccccc2c2nc3ccc([N+](=O)[O-])cc3cc21,i,i,i,i,91.7,27.1
Cc1cc(NC(=O)c2ccc(C)o2)no1,i,i,i,i,i,i
Cc1ccc(CCNS(=O)(=O)c2ccc3c(c2)CC(C)N3C(=O)C2CCC2)cc1 (stereo not given),nt,nt,i,nt,nt,nt
Cc1ccc(N=Nc2cc(C)ccc2O)c(C)c1,?,i,i,i,77.1,35.9
C=CCn1c(SCC(=O)N2CCCC2)nc2c([nH]c3ccccc32)c1=O,i,i,i,i,i,i
COc1ccc(-c2cc(C(=O)c3c(N)n(C)c(=O)n(C)c3=O)c3ccccc3n2)cc1,i,i,i,i,i,18.3
CCc1sc(C(=O)Nc2cccnc2)cc1Br,i,i,i,i,47,30
Nc1c(C(=O)Nc2ccc(Cl)c(Cl)c2)sc2nc(-c3cccnc3)ccc12,nt,i,?,i,i,i
COC(=O)NC(Nc1sc2c(c1C(N)=O)CCCC2)(C(=O)OC)C(F)(F)F (stereo not given),i,i,?,i,i,i
O=C(C=Cc1ccccc1O)c1ccccc1O,i,nt,nt,nt,nt,nt
COc1ccc(-c2nc(C#N)c(NCCc3ccccc3)o2)cc1,i,i,?,i,64.0,33.6
SMILES,AMA1-RON2 inh,AmpC inh no detg,AmpC detergent,SARS PLpro yeast,Shiga inhibitor,CHX counter
COc1ccc(-c2cc(C(=O)N/N=C/c3cccnc3)c3ccccc3n2)cc1,i,i,i,i,i,27.0
Oc1ccc(Nc2nc(-c3cccnc3)cs2)cc1,i,i,i,i,nt,38.3
COCCN1C(=O)c2[nH]nc(-c3ccccc3O)c2C1c1ccc(OC)cc1 (stereo not given),i,i,i,i,i,i
O=C(Nc1ccc(-c2cnco2)cc1)c1ccc(F)cc1F,i,i,i,i,34.6,33.6
Nc1cccnc1Oc1ccccc1F,i,i,i,i,i,i
CCCNC(=O)CN1C(=O)c2cccnc2Sc2ccccc21,nt,nt,i,nt,nt,nt
CCc1ccc(-c2cn3c(n2)sc2cc(C(=O)NC4CCCCC4)ccc23)cc1,nt,nt,i,nt,nt,nt
CCN1CCN(C2=C(NS(=O)(=O)c3ccc(Br)cc3)C(=O)c3ccccc3C2=O)CC1,i,i,i,i,i,i
CCOc1cc(/C=N/N=C(/N)c2nonc2N)cc(Br)c1OCc1ccc(Cl)cc1,i,16µM,i,i,i,i
O=C1C2C(C(=O)N1/N=C/c1cc([N+](=O)[O-])ccc1O)C1C=CC2C12CC2 (stereo not given),i,i,i,i,i,i
c1ccc(-c2ccc(CNC3CC3)cc2)cc1,i,i,i,i,i,23
CSc1ccccc1OCc1cc(C(=O)N(C)Cc2ccc3nsnc3c2)no1,i,i,i,i,100,52
CCc1cc2c(=O)c(-c3nc4ccccc4[nH]3)coc2c(CN2CCCCC2)c1O,i,i,i,i,i,27
CC(Oc1ccc(F)cc1)C(=O)Nc1nc(-c2ccccn2)cs1 (stereo not given),i,i,i,nt,nt,nt
CC1CC(C)CN(c2ncnc3c2cnn3C)C1 (stereo not given),i,i,i,i,i,i
CC1=C/C(=N\Nc2ccccc2[N+](=O)[O-])CC(C)(C)C1,3.5µM,i,i,i,i,i
Cc1cccc(NC(=O)CCNC(=O)c2ccc(Br)cc2)c1,i,i,i,i,82.0,26.1
O=C(N/N=C/c1ccccn1)c1ccc(Cl)cc1,i,i,?,i,102,46
O=C(NCCc1ccc(F)cc1)C(=O)Nc1cc2c3c(c1)CC(=O)N3CCC2,i,i,i,i,nt,nt
N/C(=N\OC(=O)COc1ccc2ccccc2c1Br)c1ccncc1,nt,i,i,i,91.3,23.5
COc1ccc(NC(=O)c2ccccc2NC(=O)C2CCCO2)cc1 (stereo not given),i,i,i,i,49,24
Cc1nc2ncccn2c1-c1csc(NCc2ccco2)n1,i,i,i,i,i,i
CCc1ccc2nc3n[nH]c(N)c3cc2c1,i,i,i,i,75.2,44.5
O=C(COC(=O)CCc1nc2ccccc2s1)Nc1cccc(S(=O)(=O)N2CCOCC2)c1,i,i,i,i,i,i
Cc1cc(F)ccc1NC(=O)CCS(=O)(=O)c1ccc2c(c1)CC(C)N2C(=O)C1CC1 (stereo not given),nt,nt,i,nt,nt,nt
SMILES,AMA1-RON2 inh,AmpC inh no detg,AmpC detergent,SARS PLpro yeast,Shiga inhibitor,CHX counter
CC(=O)Nc1ccc(OC(=O)c2c(-c3ccccc3Cl)noc2C)cc1,i,i,i,i,i,i
O=C(c1ccc(CS(=O)(=O)Cc2ccccc2)cc1)N1CCCCC1,i,i,i,i,i,i
COc1ccc(-c2nc3cccc(C)n3c2NCC2CCCO2)cc1O (stereo not given),i,i,i,i,46,8.1
CCOC(=O)c1ccc(CNC(=O)c2cc(COc3ccccc3SC)on2)o1,i,i,i,nt,74.2,34.3
Cc1ccc(NC(=O)CN(C)S(=O)(=O)c2cccc3nsnc23)c(C)c1,nt,nt,i,nt,nt,nt
O=C(NCc1cccs1)C(=O)c1c[nH]c2ccccc12,i,i,i,i,i,33
COc1cccc(NC(=O)Nc2cc(C)ccc2OC)c1,i,i,i,i,i,i
O=C(/C=C/c1ccc(O)c(O)c1)OCCc1ccccc1,i,nt,nt,nt,80,64

# From PubChem
